# Screens as filed in PubChem BioAssay.
# Shown are actives, neighbours in structure and some others; about 3.2% of the full set was active somewhere.
# p53null 39C kill = selectivity test: cytotoxicity in p53 null cells, nonpermissive temperature. H1299 p53-null (neo) cells, 39C, ATPlite viability, 24 h. Potency, µM (titrated, usually from 46.1 µM), for the others: at the highest dose activity, negative = cell killing, hits mostly cytotoxic. 55,000 tested, 0.97% active. AID 904;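 note: potency is the fitted concentration of half-maximal effect; 0% = DMSO only and -100% = full killing by 100 µM tamoxifen; nearly all actives have a fitted effect of over 50% in size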
#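 Temperature-shift cytotoxicity format: compound titrations on p53-null or A138V-expressing H1299 cells held 24 hr at 39C, cell ATP then measured, AC50 from Hill model.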
# PMP22 txn = modulates PMP22 transcription in S16 Schwann cells | S16 Pmp22-F2sN Schwann cells, FLuc/NLuc coincidence luminescence, 24 h | 43,000 tested, 2% active | Potency, µM (doses to about 57.5 µM), for the others: at the highest dose activity change, negative = inhibition, actives largely listed as inhibitors; active = clear falling dose curves in both reporters; inconclusive = both reporters move, but less clearly or upward; inactive = either reporter flat; the % is the NLuc reporter signal; note: potency is the fitted concentration of half-maximal effect; % is set by controls: 0 for no effect and ±100 for the full control effect
#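 Transcriptional readout in edited S16(c9) cells: two luciferases reported from the Pmp22 locus, measured in turn after 24 h compound incubation.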
# p53null 32C tox = kills p53 null cells at the permissive temperature. H1299-neo p53 null cells, ATP luminescence, 24 h, 32C. Potency, µM (doses to about 46.1 µM), inactives show top-dose activity change, negative = cytotoxicity, most hits filed as cytotoxic. 55,000 tested, 0.62% active. AID 903;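 note: potency is the fitted concentration of half-maximal effect; 0% = DMSO only and -100% = full killing by 100 µM tamoxifen; nearly all actives have a fitted effect of over 55% in size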
#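 Cytotoxicity: H1299-neo (no p53), 32C, 24 h treatment. Concentrations up to 46 uM. Readout cellular ATP, luminescence. Normalization to DMSO basal and tamoxifen 100 uM maximal kill.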
# pS6 MEF inh = inhibitors of mTORC1 signaling in Tsc2-/- p53-/- MEF cells. Tsc2-/- p53-/- MEF, phospho-rpS6 immunofluorescence/PI, 24 h. Potency, µM (doses to about 38.3 µM), inactives show top-dose activity change, negative = inhibition, usual class: inhibitors. 44,000 tested, 0.78% active;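 note: potency is the fitted concentration of half-maximal effect; plate controls were DMSO for no effect and rapamycin for full effect; nearly all actives have a fitted effect of over 50% in size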
#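 Cell-based qHTS: Tsc2-/- p53-/- MEF, 24 h cpd, 37 °C; fix/perm, anti-phospho-S6 Alexa-488 + PI; Acumen 488 nm scan; pS6/PI ratio, % positive cells; rapamycin 7.5 nM = inhibition ref; PI count = viability.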
# S16 viability = S16 Schwann cell cytotoxicity; S16 Pmp22-F2sN Schwann cells viability, CellTiter-Glo, 24 h; Potency, µM (highest dose often 57.5 µM), for inactives: top-dose activity change, negative = cytotoxicity, hits mostly cytotoxic; 43,000 tested, 0.48% active; note: potency is the fitted concentration of half-maximal effect; % is set by controls: 0 for no effect and ±100 for the full control effect; nearly all actives have a fitted effect of over 65% in size
#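 Seed 500-1,000 S16 Pmp22-F2sN cells per well in phenol-red-free DMEM with 10% heat-inactivated FBS; pin-add 23 nL compound; incubate 24 h at 37C; add CellTiter-Glo, wait 15 min protected from light; read luminescence.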
# NLuc saturating = NanoLuc enzyme inhibition artifact for PMP22 screen; 690 tested, 4% active; Potency, µM (titrated, usually from 57.5 µM), inactives show at the highest dose activity change, negative = inhibition, most hits filed as inhibitors; AID 1508638; Secreted NLuc enzyme (filtered S16 cell medium), Nano-Glo luminescence; shares compounds with PMP22 txn; note: potency is the fitted concentration of half-maximal effect; % is set by controls: 0 for no effect and ±100 for the full control effect
# NLuc Km counter = NanoLuc inhibition at Km substrate, PMP22 artifact check; shares compounds with PMP22 txn; secreted NLuc enzyme, coelenterazine luminescence, Km conditions; Potency, µM (titrated, usually from 57.5 µM), for the others: at the highest dose activity change, negative = inhibition, hits mostly inhibitors; 690 tested, 5% active; AID 1508639; note: potency is the fitted concentration of half-maximal effect; % is set by controls: 0 for no effect and ±100 for the full control effect
# FLuc ctr PMP22 = counter-screen for PMP22 expression modulators: firefly luciferase inhibition; shares compounds with PMP22 txn; purified P. pyralis FLuc, luminescence, 10 min; Potency, µM (highest dose often 57.5 µM), for the others: at the top dose activity, negative = inhibition, most hits filed as inhibitors; 690 tested, under 10 active; note: % of control where 0% means no effect
# Target sequence (P08659 whole entry, looked up): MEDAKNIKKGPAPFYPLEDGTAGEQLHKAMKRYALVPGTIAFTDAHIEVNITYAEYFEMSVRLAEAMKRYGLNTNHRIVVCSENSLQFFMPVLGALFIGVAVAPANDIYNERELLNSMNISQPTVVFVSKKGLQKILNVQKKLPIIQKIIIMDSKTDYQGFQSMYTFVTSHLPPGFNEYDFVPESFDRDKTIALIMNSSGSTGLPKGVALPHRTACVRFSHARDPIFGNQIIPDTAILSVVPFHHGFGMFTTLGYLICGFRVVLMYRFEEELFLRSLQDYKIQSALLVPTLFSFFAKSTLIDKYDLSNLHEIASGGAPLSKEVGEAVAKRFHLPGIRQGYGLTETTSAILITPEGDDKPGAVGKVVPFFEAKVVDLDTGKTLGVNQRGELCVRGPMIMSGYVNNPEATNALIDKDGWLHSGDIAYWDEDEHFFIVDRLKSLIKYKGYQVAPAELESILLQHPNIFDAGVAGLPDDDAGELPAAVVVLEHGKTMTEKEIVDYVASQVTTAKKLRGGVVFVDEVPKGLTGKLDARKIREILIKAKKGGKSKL
# S16 viab conf = confirmation of cytotoxicity in S16 Pmp22-F2sN Schwann cells (luciferase reporters placed in the Pmp22 gene); shares compounds with PMP22 txn; 690 tested, 7% active; S16 Schwann cells viability, CellTiter-Glo ATP luminescence, 24 h; Potency, µM (titrated, usually from 57.5 µM), without a hit: at the top dose activity change, negative = viability loss, actives largely listed as cytotoxic; AID 1508641; note: potency is the fitted concentration of half-maximal effect; % is set by controls: 0 for no effect and ±100 for the full control effect
# PMP22 txn cnf = PMP22 transcription modulation, confirmatory | 690 tested, 22% active | Potency, µM (doses to about 57.5 µM), for inactives: at the top dose activity change, negative = inhibition, hits mostly inhibitors | shares compounds with PMP22 txn | S16 Schwann cells Pmp22-F2sN, dual luciferase, 24 h; active = clear falling dose curves in both reporters; inconclusive = both reporters move, but less clearly or upward; inactive = either reporter flat; the % is the FLuc reporter signal; note: potency is the fitted concentration of half-maximal effect
# PMP22 prot conf = rat PMP22 protein level modulation, confirmatory; S16 Schwann cells Pmp22-HiBiT, luminescence, 48 h; Potency, µM (highest dose often 27.9 µM), without a hit: at the highest dose activity change, negative = inhibition, hits mostly inhibitors; shares compounds with PMP22 txn; 95 tested, under 10 active
# Target sequence (P25094 whole entry, looked up): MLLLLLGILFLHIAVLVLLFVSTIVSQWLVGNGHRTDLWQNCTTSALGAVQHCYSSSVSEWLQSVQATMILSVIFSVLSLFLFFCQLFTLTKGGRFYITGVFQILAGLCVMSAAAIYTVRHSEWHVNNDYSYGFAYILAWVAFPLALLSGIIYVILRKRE
# Starred values were filed as active, the others as inactive; ? = inconclusive; . = no result given. Unless noted, calls come from the whole dose curve; as a rule, active = well fitted curve in the direction sought with a large enough effect; inconclusive = small, poorly fitted or top-dose-only effect, or another doubt; inactive = no such curve, though single readings can be large; an effect the other way counts as inactive or inconclusive.
SMILES,p53null 39C kill,PMP22 txn,p53null 32C tox,pS6 MEF inh,S16 viability,NLuc saturating,NLuc Km counter,FLuc ctr PMP22,S16 viab conf,PMP22 txn cnf,others
CN(C)CCNC(=O)c1ccc(Cn2c(=O)c3cccn3c3cccnc32)cc1,-8.6%,10.6µM*,8.3%,?,-6.2%,-4.8%,?,6.4%,30.9%,-31.0%,
COc1ccc(Cn2c(CO)cnc2SCc2ccccc2)cc1,-13.1%,?,-7.0%,-9.3%,-4.8%,.,.,.,.,.,
COc1ccccc1NC(=O)C1=C(C)Nc2nc(SCc3ccccc3)nn2C1c1ccncc1 (configuration not stated),-4.6%,?,1.5%,-36.4%,1.4%,.,.,.,.,.,
COc1cc(OC)c(OC)cc1/C=C/c1nc2cc3ccccc3cc2c(=O)n1-c1ccc(F)cc1F,-21.1%,9.46µM*,-0.7%,10.5%,?,3.06µM*,2.17µM*,?,-8.5%,13.4%,
CCOc1ccc(NC(=O)Cn2c(=O)n(Cc3ccc4c(c3)OCO4)c(=O)c3ccc(C(=O)NC4CCCCC4)cc32)cc1,26.9%,16.8µM*,-2.7%,-0.2%,1.4%,3.8%,10.0%,-0.4%,?,12.5µM*,
COc1ccc(OC)c(CCNc2ncnc3onc(C)c23)c1,-6.5%,11.3µM*,-8.1%,?,-17.2%,-8.7%,-3.6%,?,-13.1%,-26.1%,
CCOC(=O)c1c(-c2ccccc2)csc1NC(=O)c1nc(SCC)ncc1Cl,-5.3%,-50.3%,0.4%,2.7%,-6.0%,.,.,.,.,.,
Cn1c(-c2cccc(Br)c2)cnc1NCc1cccc(F)c1,-21.2%,?,-23.5%,?,-10.8%,-10.6%,?,1.2%,-21.2%,-26.8%,
CCOc1ccc(-c2c(C)nn3c(C)c(C(=O)NCC(C)c4ccccc4)cnc23)cc1OCC (configuration not stated),47.8%,16.8µM*,11.5%,-16.5%,3.8%,?,?,-3.0%,-15.8%,?,
Cc1ccc(-c2cnc(NCc3c(F)cccc3Cl)n2C)cc1,-17.0%,-113.7%,-20.7%,-25.6%,-18.4%,.,.,.,.,.,
COc1ccc(NS(=O)(=O)c2ccc3c(c2)CC(C)N3C(=O)C2CCC2)cc1OC (configuration not stated),11.7%,2.99µM*,-0.5%,-16.5%,-12.5%,-17.2%,?,0.7%,-5.1%,?,
COc1cc(NS(=O)(=O)c2cc(Br)cc3c2N(C(=O)C2CC2)CC3)cc(OC)c1,?,3.57µM*,7.94µM*,?,-18.7%,13.7µM*,?,0.0%,?,18.3µM*,
COc1ccc(Nc2c3c(nc4ccc(NC(=O)c5cc(Cl)ccc5OC)cc24)CCCC3)cc1OC,5.01µM*,4.74µM*,6.31µM*,0.3%,?,-13.1%,-2.4%,12.1%,13.7µM*,9.68µM*,
CCOc1ccccc1NC(=O)C1CCN(S(=O)(=O)c2c(C)noc2/C=C/c2ccco2)CC1,10.7%,9.46µM*,2.6%,-14.2%,0.0%,?,-3.7%,5.8%,9.0%,-14.9%,
C=Cc1ccc(Cn2nc(-c3ccc(C)cc3)ccc2=O)cc1,?,-21.7%,11.1%,-14.6%,-15.3%,.,.,.,.,.,
O=C(Cn1cc(C(=O)C2CCCCC2)c2ccccc21)Nc1ccccc1Cl,-22.0%,9.46µM*,-8.6%,-9.1%,-22.5%,-4.8%,8.1%,-8.8%,-9.7%,?,
CCC(C(=O)NC1CCCCC1)n1c(SCc2cccc(F)c2)nc2ccncc21 (configuration not stated),-24.4%,?,10.6%,-1.2%,?,.,.,.,.,.,
CCN(CC)C(=O)c1sc2c(c1C)c(=O)n(-c1ccccc1)c(=O)n2Cc1cc(=O)n2ccccc2n1,-3.5%,11.5µM*,-3.9%,0.9%,-1.5%,-4.3%,3.3%,-0.3%,-5.3%,-26.9%,
CC1=Nc2cc(C(=O)NCCc3ccccc3)ccc2Sc2c(C)ccc(C)c21,?,2.73µM*,15.5%,-12.7%,-2.7%,-5.0%,3.8%,-10.7%,?,?,
CCOC(=O)c1c(S(=O)(=O)N2CCCC(C(=O)N3CCN(c4cccc(C)c4C)CC3)C2)c(C)n(C)c1C (configuration not stated),92.0%,17µM*,11.3%,-1.9%,-20.6%,?,?,3.7%,-7.6%,-23.2%,
CC(CCc1ccccc1)NC(=O)CSc1n[nH]c(-c2ccc(F)cc2)n1 (configuration not stated),-5.8%,-13.6%,-9.3%,-0.5%,-16.1%,.,.,.,.,.,
CC(CNC(=O)CCCn1c(=O)c2cccn2c2ccc(F)cc21)c1ccccc1 (configuration not stated),4.6%,18.9µM*,9.0%,4.9%,-14.1%,?,-6.9%,5.5%,-1.1%,?,
CN(C)CCNC(=O)c1ccc(Cn2c(SCc3ccc(F)cc3)nc3cccnc32)cc1,-10.0%,10.4%,-10.8%,-5.5%,-18.0%,.,.,.,.,.,
COc1ccc(Cl)cc1NC(=O)CSc1nc2ccccc2nc1N1CCCCC1,-9.0%,12.7µM*,-6.9%,-1.5%,8.4%,-8.7%,8.9%,-3.8%,-9.3%,-33.4%,
CCOc1ccc(CNS(=O)(=O)c2ccc3c(c2)CC(C)N3C(C)=O)cc1OC (configuration not stated),-3.6%,?,3.7%,-9.0%,?,.,.,.,.,.,
CCOc1ccc2nc(N3CCCC(C(=O)NCCc4ccc(OCC)c(OCC)c4)C3)sc2c1 (configuration not stated),-12.2%,-67.6%,-23.8%,-5.7%,9.6%,.,.,.,.,.,
CCOc1ccc(S(=O)(=O)NCC(c2ccco2)S(=O)(=O)c2cccs2)cc1 (configuration not stated),20.4%,?,1.5%,0.7%,?,.,.,.,.,.,
COCCNc1nc2c(S(=O)(=O)c3ccc(C)c(C)c3)nnn2c2ccc(Cl)cc12,13.8%,10.4%,-4.6%,-2.5%,-9.5%,.,.,.,.,.,
Cc1ccccc1-c1noc(-c2ccc(N3CCN(c4ccccc4)CC3)c([N+](=O)[O-])c2)n1,5.6%,-4.6%,-7.5%,-0.2%,12.0%,.,.,.,.,.,
